# Source: PubChem BioAssay
# Most compounds without a hit are left out; they make up all but 3.1% or so of the library.
# GoLoco inh red: qHTS Assay for Inhibitors of RGS12 GoLoco Motif Activity (Red Fluorophore); Gai1:RGS12 GoLoco peptide FP, rhodamine, 10 min; Potency, µM (doses to about 61.6 µM), usual class: inhibitors; actives 0.44% (n = 230,000); AID 880, 2007; active means well fitted inhibition curve with a large enough effect, not every such curve was filed as active; inactive means no such curve, though single readings can be large or run the other way; further: nearly all actives have a fitted effect of over 30% in size
# Tau fibril FP: qHTS for Inhibitors of Tau Fibril Formation, Fluorescence Polarization | Microtubule-associated protein tau (Homo sapiens), P10636 | K18 P301L tau heparin fibrillization, Alexa594 FP, 6 h | Potency, µM (titrated, usually from 57.7 µM), actives largely listed as inhibitors | actives 0.39% (n = 280,000) | AID 1468, 2008; further: nearly all actives have a fitted effect of over 55% in size
# Target sequence (P10636 561-689 P618L limits assumed): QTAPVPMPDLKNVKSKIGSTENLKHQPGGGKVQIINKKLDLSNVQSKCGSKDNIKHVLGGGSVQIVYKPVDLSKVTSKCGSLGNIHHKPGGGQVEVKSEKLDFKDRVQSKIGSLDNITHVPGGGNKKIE
#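 Recombinant K18 P301L […], labeled with Alexa 594 at 0.24 uM over 15 uM unlabeled; heparin inducer 20 uM final; 37 C, 6 hr; FP endpoint.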
# TRb-SRC2 inh: qHTS for Inhibitors of the Interaction of Thyroid Hormone Receptor and Steroid Receptor Coregulator 2 | Thyroid hormone receptor beta (Homo sapiens), P10828 | TRbeta-SRC2 peptide binding, fluorescence polarization; receptor liganded with 1 µM T3 | Potency, µM (highest dose often 106 µM), actives largely listed as inhibitors | actives 0.065% (n = 280,000) | AID 1469, 2008; further: nearly all actives have a fitted effect of over 50% in size
# Target sequence (P10828 whole entry, looked up): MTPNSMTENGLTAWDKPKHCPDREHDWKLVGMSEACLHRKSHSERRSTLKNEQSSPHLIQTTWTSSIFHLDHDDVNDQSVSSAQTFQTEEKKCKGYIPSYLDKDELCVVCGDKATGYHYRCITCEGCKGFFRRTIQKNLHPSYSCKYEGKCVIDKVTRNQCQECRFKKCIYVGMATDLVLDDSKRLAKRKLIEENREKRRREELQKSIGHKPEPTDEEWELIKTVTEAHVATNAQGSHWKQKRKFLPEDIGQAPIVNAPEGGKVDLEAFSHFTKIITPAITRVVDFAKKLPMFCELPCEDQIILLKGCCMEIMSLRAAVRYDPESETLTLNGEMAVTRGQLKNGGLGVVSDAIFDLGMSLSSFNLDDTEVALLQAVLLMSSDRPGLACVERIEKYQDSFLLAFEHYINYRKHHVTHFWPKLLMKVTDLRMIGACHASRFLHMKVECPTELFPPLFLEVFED
#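 Compounds were added to 0.6 uM TRb ligand-binding domain and 20 nM Texas Red-labeled SRC2 peptide in Tris buffer containing 1 uM T3, incubated 5 hr at ambient temperature, then read by fluorescence polarization.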
# Tau ThT inhib: qHTS for Inhibitors of Tau Fibril Formation, Thioflavin T Binding; Microtubule-associated protein tau (Homo sapiens), P10636; recombinant tau K18 P301L, heparin-induced fibrillization, ThT fluorescence; Potency, µM (titrated, usually from 57.4 µM), usual class: inhibitors; actives 2.1% (n = 270,000); further: nearly all actives have a fitted effect of over 55% in size
#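 Using a mix of unlabeled (15 uM) and Alexa 594-labeled (0.24 uM) tau K18 P301L, heparin-triggered fibrillization over 6 hr at 37 C was scored by ThT fluorescence.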
# Tau fluor cs: Counterscreen qHTS for Inhibitors of Tau Fibril Formation, Fluorescence Polarization. Potency, µM (series often up to 57.7 µM). tau K18 P301L (four-repeat tau fragment) Alexa594 fluorescence, heparin fibrillization. actives 0.93% (n = 280,000); further: nearly all actives have a fitted effect of over 55% in size
#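 Human K18 P301L tau (15 uM unlabeled plus 0.24 uM Alexa 594-labeled, final) in 100 mM sodium acetate pH 7 was mixed with compound and 20 uM heparin and incubated 6 hr at 37 C.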
# TR SRC2 fluor cs: Total Fluorescence Counterscreen for Inhibitors of the Interaction of Thyroid Hormone Receptor and Steroid Receptor Coregulator 2 | TRb/SRC2 Texas Red total fluorescence interference | Potency, µM (titrated, usually from 106 µM) | actives 0.29% (n = 280,000); active means well fitted curve in either direction with a large enough effect; inconclusive means small, poorly fitted or top-dose-only effect
#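 Human TRb ligand-binding domain at 0.6 uM with 20 nM Texas Red SRC2 peptide in Tris buffer containing 1 uM T3 and 5% DMSO, incubated with compound 5 h at ambient temperature. Total fluorescence (555/632 nm) calculated as parallel + 2 × perpendicular.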
# Hits are given with their value; n = inactive; u = inconclusive; x = not tested or not shown; ! = a repeat was not active; [ ] = dose if it differs, or a comment. Unless noted, the call rests on the fitted dose curve; in most records, active means well fitted curve in the direction sought with a large enough effect; inconclusive means small, poorly fitted or top-dose-only effect, or another doubt; inactive means no such curve, though single readings can be large; an effect the other way counts as inactive or inconclusive.
SMILES,GoLoco inh red,Tau fibril FP,TRb-SRC2 inh,Tau ThT inhib,Tau fluor cs,TR SRC2 fluor cs
Cc1cc(/C=C2\SC(=S)NC2=O)c(C)n1-c1ccc(O)cc1,n,n,n,7.9µM,22µM[quencher],n
CCOc1ccc(NC(=S)N(CCc2c(C)[nH]c3ccccc23)Cc2ccco2)cc1,n,u,n,u,13µM[quencher],n
O=C(Nc1cc(-c2nc3ccccc3o2)ccc1Cl)c1ccc(N2CCCCC2)c([N+](=O)[O-])c1,x,n,n,u,n,n
Cc1c(C(=O)O)cccc1-c1ccc(/C=C2/NC(=O)N(c3ccccc3)C2=O)o1,n,n,n,n,n,n
Oc1ccc(Nc2ccccc2)cc1,x,x,n,x,x,n
CCCCCCCCCCCC(=O)OCC(O)CO (stereo not drawn),n,x,n,x,x,n
COc1ccc(C(=O)OCc2csc(C)n2)c(O)c1,n,n,n,n,n,n
Cc1ccccc1NS(=O)(=O)c1ccc2[nH]cc(C(=O)NC3CCCCC3)c(=O)c2c1,x,28µM,n,n,u,n
COC(=O)c1c(C)oc2ccc(N(C(=O)c3ccncc3)S(=O)(=O)c3ccc(C)cc3)cc12,n,u,n,u,n,n
COc1ccc2nc(NC(=O)c3nc(S(=O)(=O)Cc4ccc(C)cc4)ncc3Cl)sc2c1,x,n,n,5.62µM,u,n
COc1cc(CNc2ccc(O)cc2)cc(Br)c1OCc1ccccc1,n,u,u,25µM,13µM[quencher],n
CCOc1cc(C2Sc3ccccc3NC3=C2C(=O)c2ccccc23)ccc1O (stereo not drawn),x,u,n,10µM,10µM[quencher],n
COc1cccc(O)c1O,n,25.1µM,n,14.1µM,11.2µM[quencher],n
O=C(N=Nc1c(O)n(Cc2ccccc2)c2ccccc12)c1ccncc1,n,n,n,16µM,n,n
COc1cc2ncnc(Nc3ccc(F)c(Cl)c3)c2cc1OCCCN1CCOCC1,n,39.8µM,n,u,u,n
Cc1ccccc1C(=O)N1CCN(c2ccc(NC(=O)c3ccc4c(c3)OCO4)cc2)CC1,n,n,n,12.6µM,u,n
CC(=O)OCC[n+]1c(C)n(-c2ccccc2)c2ccc(Cl)cc21,8.9µM,n,n,n,n,n
CCOC(=O)c1c(NC(=O)CSc2nnc(C)c(=O)[nH]2)sc(C)c1C,n,n,n,n,n,n
N/C(=N\OC(=O)CCCOc1ccccc1)c1cccc(Br)c1,n,n,n,n,n,n
Cc1[nH]nc(Nc2ccccc2)c1[N+](=O)[O-],n,n,n,u,n,n
COc1cccc(CNS(=O)(=O)c2ccc3[nH]c4c(c3c2)CCCCC4)c1,x,u,n,n,13µM[quencher],n
Cc1ccc(Oc2cc(NC(=O)CCCn3nc([N+](=O)[O-])c(Cl)c3C)cc([N+](=O)[O-])c2)cc1,n,n,n,n,7.9µM[quencher],n
CC(=O)Nc1ccc(S(=O)(=O)N2CCN(c3nnnn3-c3ccccc3)CC2)cc1,n,n,n,n,n,n
CCOC(=O)N1CCN(c2c(NCCc3ccc(C)cc3)c(=O)c2=O)CC1,n,n,n,n,n,n
C=CCN1C=C2C(=O)C(C)(OC(=O)c3cccs3)C(=O)C=C2C=C1CCCC(=O)OC (stereo not drawn),n[14.2 µM],u,n[11.2 µM],u,n[11.6 µM],n[11.2 µM]
SMILES,GoLoco inh red,Tau fibril FP,TRb-SRC2 inh,Tau ThT inhib,Tau fluor cs,TR SRC2 fluor cs
COc1ccc(C2=C(Nc3ccccc3)c3ccccc3C2=O)cc1,n,n,n,u,u,n
CN(Cc1ccccc1)C(=O)COC(=O)Cn1cnc2ccccc21,n,n,n,n,n,n
C/C(=N/Nc1ccc(C(=O)O)cc1)c1ccc(O)c(O)c1O,n,u,n,11.2µM,n,n
COc1cc(Cl)c(C)cc1NC(=O)c1ccc(NS(=O)(=O)c2ccc(F)c(F)c2)cc1,n,u,n,n,n,n
O=[N+]([O-])c1ccc(Cl)c2cccnc12,n,n,n,n,n,n
O=C1CC(c2ccc(O)c(O)c2)Oc2c1ccc(O)c2O (stereo not drawn),n,u,n,15.8µM,u,n
O=C(c1ccc(-c2cccc(Cl)c2Cl)o1)N1CCOCC1,n,n,n,n,n,n
CC(=O)c1c(N2CCN(C)CC2)nc(=S)n(-c2cc(C)ccc2C)c1C,n,n,n,n,n,n
CCOC(=O)C1=C(C)NC(SCC(N)=O)=C(C#N)C1c1ccncc1 (stereo not drawn),n,n,n,n,n,n
Cc1cc(C)c(-c2csc(-c3cc4ccccc4oc3=O)n2)cc1C,x,u,n,u,u,n
O=[N+]([O-])c1cc(Cl)c(O)c2ncccc12,n,n,n,12.6µM,n,n
O=C(/C=C/c1cccs1)c1ccc(NC(=O)c2cccc(Br)c2)cc1,n,u,n,7.1µM,u,n
COc1ccc(C2c3c(oc4ccccc4c3=O)C(=O)N2Cc2ccncc2)cc1 (stereo not drawn),n,n,n,n,n,n
COc1ccc(Nc2c3c(nc4ccc(NC(=O)c5cc(Cl)ccc5OC)cc24)CCCC3)cc1OC,x,n,n,7.08µM,u,n
CCc1ccc(C(=O)c2cn(CC(=O)Nc3cccc(C)c3C)c3nc(C)ccc3c2=O)cc1,x,n,n,u,n,n
Cc1ccc(CNC(=O)Cn2cc(S(=O)(=O)Cc3ccccc3Cl)c3ccccc32)cc1,x,n,n,n,n,n
CC1(C)OC(=O)C(=CNc2cccc(O)c2)C(=O)O1,n,n,n,n,n,n
CN(C)c1ccc(-c2nc(NCc3cccnc3)c3ccccc3n2)cc1,n,n,n,14.1µM,17.8µM[quencher],n
Cc1cc(C)n2nc(N)c(N=Nc3ccc4c(c3)OCO4)c2n1,n,n,n,n,n,n
CC1CCN(S(=O)(=O)c2ccc3c(ccc(=O)n3CC(=O)Nc3cccc(F)c3)c2)CC1,x,u,n,n,n,n
Cc1cccc(NC2=C(NCCO)C(=O)c3ccccc3C2=O)c1,n,u,n,25µM,u,n
